Source: PubChem BioAssay (Tox21)
Calls of active or inactive are those of the source. Calls follow the shape of the dose curve; as a rule, active = well fitted inhibition curve with a large enough effect in the repeat runs (not every such curve was filed as active); inconclusive = weak or mixed curves; inactive = flat fitted curve, though single readings scatter.

Biological target: Thyrotropin-releasing hormone receptor (Homo sapiens) (UniProt P34981)
Experiment: qHTS assay to identify small molecule antagonists of the thyrotropin-releasing hormone receptor (TRHR) signaling pathway (AID 1346877)
Conditions: TRHR-HEK293, TRH-induced calcium fluorescence, antagonist mode; series mostly up to 51.3 µM; activity, negative = inhibition: at the top concentration
From the text: National Center for Advancing Translational Sciences [NCATS]
NIH Chemical Genomics Center [NCGC]
U.S. Environmental Protection Agency [EPA]
National Institutes of Environmental Health Sciences [NIEHS]
National Toxicology Program [NTP]
U.S. Food and Drug Administration [FDA]
Thyrotropin-releasing hormone (TRH) receptor (TRHR) is a G-protein-coupled receptor which binds the tripeptide thyrotropin releasing hormone. TRHR is found in the brain and, when bound by TRH, acts (through phospholipase C) to increase intracellular inositol trisphosphate. It plays a crucial role in the anterior pituitary where it controls the synthesis and secretion of thyroid stimulating hormone and prolactin. The TRHR-Hek293 assay is a cell-based assay, and it has the potential to screen G protein-coupled receptors. A compound/drug can either activate (agonist) or suppress (antagonist) GPCRs that can be monitored by levels of intracellular calcium. In this assay, the Tox21 10K compound library was screened to identify potential TRHR antagonists.
Tox21 Assay Protocol Summary:
The TRHR-Hek293 cells were dispensed at 1500cells/4uL/well in 1536-well black-clear bottom plates using a Multidrop dispenser. After the assay plates were incubated at a 37 C/5% CO2 incubator for 18 hours, 4 uL of Dye-Loading Solution was added to each well. The plates were incubated at 37 C for 2 hours. For agonist mode, 23 nL of compounds dissolved in DMSO, positive controls or DMSO only was transferred to the assay plate by a pin tool. The fluorescence intensity in the plates was measured using FDSS 7000EX kinetic plate reader for 3 min at 1 sec intervals. For antagonist mode, 23 nL of compounds dissolved in DMSO, positive controls or DMSO only was transferred to the assay plate by a pin tool. After 5 min incubation at room temperature, 1 uL of TRH was added on the top of the cell/compound mixtures to achieve a final agonist concentration of 1 nM. The fluorescence intensity in the plates was measured using FDSS 7000EX kinetic plate reader for 3 min at 1 sec intervals. Each test compound was measured at 15 concentrations and in triplicates.
% is scaled to controls: 0 for no effect and ±100 for the full control effect.

Thyrotropin-releasing hormone receptor (Homo sapiens), sequence (P34981 whole entry, looked up): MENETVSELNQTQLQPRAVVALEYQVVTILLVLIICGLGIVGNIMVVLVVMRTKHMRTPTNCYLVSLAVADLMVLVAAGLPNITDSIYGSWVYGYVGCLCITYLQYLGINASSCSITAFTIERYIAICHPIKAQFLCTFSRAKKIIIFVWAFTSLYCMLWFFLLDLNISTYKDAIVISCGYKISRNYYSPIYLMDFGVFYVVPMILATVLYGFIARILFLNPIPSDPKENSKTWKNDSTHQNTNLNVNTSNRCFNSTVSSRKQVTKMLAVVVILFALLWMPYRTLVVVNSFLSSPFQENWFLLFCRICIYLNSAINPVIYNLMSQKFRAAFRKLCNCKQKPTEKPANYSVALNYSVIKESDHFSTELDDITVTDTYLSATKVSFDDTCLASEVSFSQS

Row | SMILES | activity, negative = inhibition
1 | Nc1nnnn1-c1ccccc1 | -11.3% [at 23.6 µM] (inactive)
2 | N#Cc1cscn1 | -1.39% (inactive)
3 | CC(C)Nc1ccccc1 | 2.18% (inactive)
4 | CCCCCCC1(C)CCC(=O)O1 (stereo not given) | 0.769% (inactive)
5 | CC(=O)OC(C)=O | 3.94% (inactive)
6 | CCC(=O)CC | -2.61% (inactive)
7 | C[C@@H](O)C(=O)O | -3.03% (inactive)
8 | CCC(C)C(C)=O (stereo not given) | 4.02% (inactive)
9 | CC1=NN(c2ccc(S(=O)(=O)O)cc2)C(=O)C1 | 0.868% (inactive)
10 | O=C(O)CCCCCC(=O)O | 1.32% (inactive)
11 | OC1OCCOC1O (stereo not given) | -6.53% (inactive)
12 | CC1(C)CC(OC(=O)CCCCCCCCC(=O)OC2CC(C)(C)NC(C)(C)C2)CC(C)(C)N1 | 0.698% [at 10.5 µM] (inactive)
13 | CCCCCCCCCOC(=O)CCCCC(=O)OCCCCCCC | -4.96% (inactive)
14 | C=CC(=O)OCC1CCCO1 (stereo not given) | 2.73% (inactive)
15 | CCCCCC(C)O (stereo not given) | 0.602% (inactive)
16 | CCN1CCCC1CN (stereo not given) | 4.88% [at 23.6 µM] (inactive)
17 | O=C(CCCl)NCCc1ccccc1 | -0.574% [at 23.6 µM] (inactive)
18 | O=C(Cn1ccnc1[N+](=O)[O-])NCc1ccccc1 | 0.857% [at 23.6 µM] (inactive)
19 | NCc1ccc(S(N)(=O)=O)cc1 | -0.22% [at 23.6 µM] (inactive)
20 | COS(=O)(=O)O | -3.86% (inactive)

Row | SMILES | activity, negative = inhibition
21 | Cc1ccc2c(c1)C(=O)c1ccccc1C2=O | 2.81% (inactive)
22 | Cc1ncc([N+](=O)[O-])n1CC(C)O (stereo not given) | -0.758% [at 23.6 µM] (inactive)
23 | C/C=C(\C)C(C)=O | -7.11% (inactive)
24 | COC(C)(OC)OC | -0.296% (inactive)
25 | CC1=C(C(=O)O)N2C(=O)[C@@H](NC(=O)[C@H](N)c3ccccc3)[C@H]2SC1 | 1.09% [at 23.6 µM] (inactive)
26 | C#CCN[C@@H]1CCc2ccccc21 | -2.89% [at 23.6 µM] (inactive)
27 | Cc1c(N)cccc1Cl | -4.65% (inactive)
28 | COc1ccc2c(c1)c1c3n2CCN(C)C3=NCC1 | 1.99% [at 23.6 µM] (inactive)
29 | c1ccc(B(c2ccccc2)c2ccccc2)cc1 | -3.15% (inactive)
30 | COc1nc(N)nc2nc[nH]c12 | -3.83% (inactive)
31 | O=C1NC(c2ccccc2)(c2ccccc2)C(=O)N1COP(=O)(O)O | -4.71% [at 23.6 µM] (inactive)
32 | CCCCOCCOC(=O)COc1ccc(Cl)cc1Cl | -24.7% (inactive)
33 | CC(C)CCOC(=O)c1ccccc1 | -0.703% (inactive)
34 | CNCCS(=O)(=O)O | -1.06% (inactive)
35 | C=CCCCCCCCC | 0.571% (inactive)
36 | CC(=O)OC1CCCCC1C(C)(C)C (stereo not given) | -6% (inactive)
37 | C[C@H]1[C@@H](c2ccccc2)NC(=O)N1C | 2.37% (inactive)
38 | CCOc1ccccc1OCC1CNCCO1 (stereo not given) | -2.61% [at 23.6 µM] (inactive)
39 | CC(=O)O[C@@H]1CC2CCC1(C)C2(C)C (stereo not given in full) | 3.89% (inactive)
40 | O=C(NCN1CCOCC1)c1cnccn1 | 1.99% [at 23.6 µM] (inactive)
